# Measured values as given in article PMC11006913.
# Numbering of substitutions follows the chain as printed.
# Columns and labels:
# Assay in all cases: PBM; 200 nM protein, PBS
# Conditions in all cases: dsDNA, one strand shown
# VENTX = target: T1, VENTX (Homo sapiens, UniProt O95231 78-163)
# T1 sequence: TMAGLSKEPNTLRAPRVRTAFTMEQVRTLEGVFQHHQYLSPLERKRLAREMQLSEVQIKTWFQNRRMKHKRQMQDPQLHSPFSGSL
# PAX4 [1] = target: T2, PAX4 (Homo sapiens, UniProt O43316 9-242, R200K)
# T2 sequence: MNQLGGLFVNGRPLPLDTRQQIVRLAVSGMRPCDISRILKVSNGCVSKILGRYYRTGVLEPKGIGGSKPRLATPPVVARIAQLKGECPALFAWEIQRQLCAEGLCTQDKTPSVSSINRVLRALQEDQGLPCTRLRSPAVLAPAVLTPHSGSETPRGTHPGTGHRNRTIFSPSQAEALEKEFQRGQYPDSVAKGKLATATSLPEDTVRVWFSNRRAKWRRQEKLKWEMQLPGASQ
# PAX4 [2] = target: T3, PAX4 (Homo sapiens, UniProt O43316 9-242)
# T3 sequence: T2 sequence with K192R
# HOXA2 [3] = target: HOXA2 (Homo sapiens, UniProt O43364 129-215, R185K)
# VAX1 = VAX1 (Homo sapiens, UniProt Q5SQQ9 86-172)
# PAX4 [4] = target: T4, PAX4 (Homo sapiens, UniProt O43316 9-242, R227W)
# T4 sequence: T2 sequence with K192R, R219W
# HOXA2 [5] = target: HOXA2 (Homo sapiens, UniProt O43364 129-215, Y150S)
# HOXA2 [6] = target: HOXA2 (Homo sapiens, UniProt O43364 129-215)
# HOXA7 [7] = target: HOXA7 (Homo sapiens, UniProt P31268 116-202)
# HOXA7 [8] = target: HOXA7 (Homo sapiens, UniProt P31268 116-202, W177C)
# HOXB6 = HOXB6 (Homo sapiens, UniProt P17509 132-218)
# HOXB9 [9] = target: HOXB9 (Homo sapiens, UniProt P17482 171-250, T197M)
# HOXC10 = HOXC10 (Homo sapiens, UniProt Q9NYD6 254-340, K271E)
# HOXB9 [10] = target: HOXB9 (Homo sapiens, UniProt P17482 171-250, R186Q)
# HOXC9 = HOXC9 (Homo sapiens, UniProt P31274 178-260, R222W)
# HOXC9, sequence (P31274 178-260 R222W): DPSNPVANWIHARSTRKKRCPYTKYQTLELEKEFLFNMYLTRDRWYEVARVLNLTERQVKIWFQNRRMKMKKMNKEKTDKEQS
# VAX1, sequence (Q5SQQ9 86-172): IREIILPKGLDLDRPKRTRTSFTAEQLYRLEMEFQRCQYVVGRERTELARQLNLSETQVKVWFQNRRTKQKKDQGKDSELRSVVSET
# HOXA7 (Homo sapiens, UniProt P31268 116-202), sequence (P31268 116-202): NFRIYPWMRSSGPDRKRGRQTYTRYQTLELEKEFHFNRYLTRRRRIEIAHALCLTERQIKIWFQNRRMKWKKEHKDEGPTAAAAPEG
# HOXA2 (Homo sapiens, UniProt O43364 129-215, R185K), sequence (O43364 129-215 R185K): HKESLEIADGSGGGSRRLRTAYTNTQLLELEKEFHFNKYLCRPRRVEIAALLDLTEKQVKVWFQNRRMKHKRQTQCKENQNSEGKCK
# HOXA2 (Homo sapiens, UniProt O43364 129-215, Y150S), sequence (O43364 129-215 Y150S): as the sequence (O43364 129-215 R185K) above, with Y22S, K57R counted along it
# HOXA7 (Homo sapiens, UniProt P31268 116-202, W177C), sequence (P31268 116-202 W177C): as the sequence (P31268 116-202) above, with W62C counted along it
# HOXB6, sequence (P17509 132-218): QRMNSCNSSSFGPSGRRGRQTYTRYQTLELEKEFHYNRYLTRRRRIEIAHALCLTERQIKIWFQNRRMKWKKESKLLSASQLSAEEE
# HOXA2 (Homo sapiens, UniProt O43364 129-215), sequence (O43364 129-215): as the sequence (O43364 129-215 R185K) above, with K57R counted along it
# HOXB9 (Homo sapiens, UniProt P17482 171-250, T197M), sequence (P17482 171-250 T197M): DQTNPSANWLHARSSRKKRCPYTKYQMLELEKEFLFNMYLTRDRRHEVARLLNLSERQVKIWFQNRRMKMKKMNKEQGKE
# HOXB9 (Homo sapiens, UniProt P17482 171-250, R186Q), sequence (P17482 171-250 R186Q): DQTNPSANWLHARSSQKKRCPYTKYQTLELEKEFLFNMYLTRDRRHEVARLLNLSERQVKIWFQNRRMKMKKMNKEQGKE
# HOXC10, sequence (Q9NYD6 254-340 K271E): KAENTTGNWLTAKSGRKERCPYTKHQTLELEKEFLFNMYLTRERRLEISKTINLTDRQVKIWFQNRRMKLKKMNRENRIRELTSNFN
sequence,measurement,setting,value
CTAATTGA,binding signal,VENTX,"12.8 upbm affinity estimate (log intensity, higher = more binding, comparable within an allelic series)"
same,binding signal,PAX4 [1],"11.5 upbm affinity estimate (log intensity, higher = more binding, comparable within an allelic series)"
same,binding signal,PAX4 [2],"12.2 upbm affinity estimate (log intensity, higher = more binding, comparable within an allelic series)"
same,binding signal,HOXA2 [3],"13.4 upbm affinity estimate (log intensity, higher = more binding, comparable within an allelic series)"
same,binding signal,VAX1,"13.5 upbm affinity estimate (log intensity, higher = more binding, comparable within an allelic series)"
same,binding signal,PAX4 [4],"10.7 upbm affinity estimate (log intensity, higher = more binding, comparable within an allelic series)"
same,binding signal,HOXA2 [5],"10.6 upbm affinity estimate (log intensity, higher = more binding, comparable within an allelic series)"
same,binding signal,HOXA2 [6],"12.6 upbm affinity estimate (log intensity, higher = more binding, comparable within an allelic series)"
CAATTATC,binding signal,HOXA7 [7],"11.2 upbm affinity estimate (log intensity, higher = more binding, comparable within an allelic series)"
same,binding signal,HOXA2 [3],"13 upbm affinity estimate (log intensity, higher = more binding, comparable within an allelic series)"
same,binding signal,HOXA2 [5],"10.9 upbm affinity estimate (log intensity, higher = more binding, comparable within an allelic series)"
same,binding signal,HOXA7 [8],"8.91 upbm affinity estimate (log intensity, higher = more binding, comparable within an allelic series)"
same,binding signal,HOXA2 [6],"12.1 upbm affinity estimate (log intensity, higher = more binding, comparable within an allelic series)"
same,binding signal,HOXB6,"11.6 upbm affinity estimate (log intensity, higher = more binding, comparable within an allelic series)"
CCAATTAA,binding signal,HOXB9 [9],"10 upbm affinity estimate (log intensity, higher = more binding, comparable within an allelic series)"
same,binding signal,VENTX,"12.9 upbm affinity estimate (log intensity, higher = more binding, comparable within an allelic series)"
same,binding signal,HOXA7 [7],"11.5 upbm affinity estimate (log intensity, higher = more binding, comparable within an allelic series)"
same,binding signal,PAX4 [1],"11.8 upbm affinity estimate (log intensity, higher = more binding, comparable within an allelic series)"
same,binding signal,PAX4 [2],"12.3 upbm affinity estimate (log intensity, higher = more binding, comparable within an allelic series)"
same,binding signal,HOXA2 [3],"13.1 upbm affinity estimate (log intensity, higher = more binding, comparable within an allelic series)"
same,binding signal,HOXC10,"11.9 upbm affinity estimate (log intensity, higher = more binding, comparable within an allelic series)"
same,binding signal,VAX1,"13 upbm affinity estimate (log intensity, higher = more binding, comparable within an allelic series)"
same,binding signal,HOXB9 [10],"11.4 upbm affinity estimate (log intensity, higher = more binding, comparable within an allelic series)"
same,binding signal,HOXC9,"11.1 upbm affinity estimate (log intensity, higher = more binding, comparable within an allelic series)"
same,binding signal,PAX4 [4],"11 upbm affinity estimate (log intensity, higher = more binding, comparable within an allelic series)"
same,binding signal,HOXA2 [5],"10.8 upbm affinity estimate (log intensity, higher = more binding, comparable within an allelic series)"
same,binding signal,HOXA7 [8],"8.83 upbm affinity estimate (log intensity, higher = more binding, comparable within an allelic series)"
same,binding signal,HOXA2 [6],"12.2 upbm affinity estimate (log intensity, higher = more binding, comparable within an allelic series)"
same,binding signal,HOXB6,"11.9 upbm affinity estimate (log intensity, higher = more binding, comparable within an allelic series)"
TCAATTAA,binding signal,VENTX,"12.4 upbm affinity estimate (log intensity, higher = more binding, comparable within an allelic series)"
same,binding signal,HOXA7 [7],"11.5 upbm affinity estimate (log intensity, higher = more binding, comparable within an allelic series)"
same,binding signal,HOXA2 [3],"13.2 upbm affinity estimate (log intensity, higher = more binding, comparable within an allelic series)"
same,binding signal,VAX1,"13.3 upbm affinity estimate (log intensity, higher = more binding, comparable within an allelic series)"
same,binding signal,HOXA2 [5],"10.7 upbm affinity estimate (log intensity, higher = more binding, comparable within an allelic series)"
same,binding signal,HOXA7 [8],"8.86 upbm affinity estimate (log intensity, higher = more binding, comparable within an allelic series)"
same,binding signal,HOXA2 [6],"12.4 upbm affinity estimate (log intensity, higher = more binding, comparable within an allelic series)"
same,binding signal,HOXB6,"11.9 upbm affinity estimate (log intensity, higher = more binding, comparable within an allelic series)"
GGCAGGCC,binding signal,PAX4 [1],"9.11 upbm affinity estimate (log intensity, higher = more binding, comparable within an allelic series)"
same,binding signal,PAX4 [2],"9.17 upbm affinity estimate (log intensity, higher = more binding, comparable within an allelic series)"
same,binding signal,PAX4 [4],"9.12 upbm affinity estimate (log intensity, higher = more binding, comparable within an allelic series)"
TATTAGAA,binding signal,PAX4 [1],"11 upbm affinity estimate (log intensity, higher = more binding, comparable within an allelic series)"
same,binding signal,PAX4 [2],"11.3 upbm affinity estimate (log intensity, higher = more binding, comparable within an allelic series)"
AATTAATC,binding signal,HOXB9 [9],"10 upbm affinity estimate (log intensity, higher = more binding, comparable within an allelic series)"
same,binding signal,VENTX,"12.3 upbm affinity estimate (log intensity, higher = more binding, comparable within an allelic series)"
same,binding signal,HOXA7 [7],"11.3 upbm affinity estimate (log intensity, higher = more binding, comparable within an allelic series)"
same,binding signal,PAX4 [1],"11.9 upbm affinity estimate (log intensity, higher = more binding, comparable within an allelic series)"
same,binding signal,PAX4 [2],"12.4 upbm affinity estimate (log intensity, higher = more binding, comparable within an allelic series)"
same,binding signal,PAX4 [4],"11 upbm affinity estimate (log intensity, higher = more binding, comparable within an allelic series)"
same,binding signal,HOXA7 [8],"8.73 upbm affinity estimate (log intensity, higher = more binding, comparable within an allelic series)"
same,binding signal,HOXB6,"11.6 upbm affinity estimate (log intensity, higher = more binding, comparable within an allelic series)"
CCAGGTCC,binding signal,VENTX,"8.06 upbm affinity estimate (log intensity, higher = more binding, comparable within an allelic series)"
same,binding signal,HOXA2 [3],"10.3 upbm affinity estimate (log intensity, higher = more binding, comparable within an allelic series)"
same,binding signal,HOXA2 [5],"10.5 upbm affinity estimate (log intensity, higher = more binding, comparable within an allelic series)"
same,binding signal,HOXA2 [6],"7.25 upbm affinity estimate (log intensity, higher = more binding, comparable within an allelic series)"
